“And” between values parts separate entries of the source, which are not always exact repeats. Equal values may be shown once. Results filed as inconclusive are left out. More than one record can exist for a structure, and the calls need not agree. The source made the active and inactive calls. Calls follow the shape of the dose curve; as a rule, active = well fitted curve in the direction sought with a large enough effect in the repeat runs; inconclusive = weak or mixed curves; inactive = no such curve, though single readings can be large; an effect the other way counts as inactive or inconclusive.
% is scaled to controls: 0 for no effect and ±100 for the full control effect.

A short description of the first assay: qHTS assay to identify small molecule HDAC inhibitors - cell viability counter screen (AID 1259365). Also: nearly all actives have a fitted effect of over 50% in size. As to conditions: HCT-116 viability, CellTiter-Glo ATP luminescence, 2 h; series mostly up to 92.4 µM; activity change, negative = cytotoxicity: at the top concentration. The essentials: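 Measured quantity is CellTiter-Glo luminescence from wild-type HCT-116 cells after compound incubation of 2hr at 37C, 5% CO2; reagent developed 30min at room temperature.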
(In qHTS, concentration-response curves come from the screen itself.)
As to `Cc1ccccc1CCl`, the “activity change, negative = cytotoxicity” value was -7.45% (inactive).

Consider `CCCCN=C=O`, for which the “activity change, negative = cytotoxicity” value is 5.36% (inactive).

In the case of `O=C=Nc1ccc(Cl)cc1`, the “activity change, negative = cytotoxicity” value was 1.01% (inactive).

`CCCCC(CC)COP(=O)(Oc1ccccc1)Oc1ccccc1` (configuration not stated): the “activity change, negative = cytotoxicity” value is -13% (inactive).

Consider `O=C(O)COc1ccc(Cl)cc1`, for which the “activity change, negative = cytotoxicity” value is -1.17% (inactive).

`O=C(CBr)c1ccccc1`: the “activity change, negative = cytotoxicity” value was 24.8% (inactive).

For `CCOP(=S)(Oc1ccc([N+](=O)[O-])cc1)c1ccccc1` (configuration not stated), the “activity change, negative = cytotoxicity” value is -7.86% (inactive).

Consider `C=CC(=O)OC`, for which the “activity change, negative = cytotoxicity” value is -1.22% (inactive).

As to `BrCCCCBr`, the “activity change, negative = cytotoxicity” value was 1.66% (inactive).

For `C/C(=C\c1ccccc1)[N+](=O)[O-]`, the “activity change, negative = cytotoxicity” value is 24.2% (inactive).

Consider `C=COC(C)=O`, for which the “activity change, negative = cytotoxicity” value was -0.144% (inactive).

A short description of another assay: qHTS assay to identify small molecule agonists of the sonic hedgehog signaling (Shh) pathway - cell viability counter screen (AID 1259366). Also: nearly all actives have a fitted effect of over 50% in size. Also: potency is read from the fitted curve at half-maximal effect. As to conditions: NIH/3T3 Gli1-Luc viability, CellTiter-Fluor, 24 h; series mostly up to 92.4 µM; viability change, negative = cytotoxic: at the top concentration. The essentials: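 In quantitative high-throughput format, 3T3 Gli1-Luc cells were exposed to compounds for 24hr and multiplexed for viability using CellTiter-Fluor, incubated 1hr at 37C before the fluorescence read.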
With `O=C(O)c1ccccc1C(=O)Nc1cccc2ccccc12`, the “viability change, negative = cytotoxic” value was 1.42% (inactive).

Consider `O=S(=O)(Cl)c1ccccc1`, for which the “viability change, negative = cytotoxic” value was 2.44% (inactive).

Take `O=C(O)C1(c2ccc3c(c2)OC[C@H](Cc2ccc(-c4ccccc4)cc2)[C@H]3O)CCCC1`: the “viability change, negative = cytotoxic” value was 6.48% (inactive).

`C=CC(C)=O`: the “viability change, negative = cytotoxic” value was -0.466% (inactive).

Consider `COc1c(C(C)(C)C)cc([N+](=O)[O-])c(C)c1[N+](=O)[O-]`, for which the “viability change, negative = cytotoxic” value was 0.182% (inactive).

Turning to `[O-][Cl+]O`, the “viability change, negative = cytotoxic” value is -0.0802% (inactive).

Regarding `Nc1nc(N)nc(N)n1`, the “viability change, negative = cytotoxic” value was -0.287% (inactive).

With `O=Cc1ccc2c(c1)OCO2`, the “viability change, negative = cytotoxic” value was 6.85% (inactive).

As to `CCO[C@H]1O[C@@H]2OC3(C)CC[C@H]4[C@H](C)CC[C@@H]([C@H]1C)[C@@]24OO3`, the “viability change, negative = cytotoxic” value is -0.579% [at 42.5 µM] (inactive).

On to `CO/N=C(/C(=O)OC)c1ccccc1COc1ccccc1C`, for which the “viability change, negative = cytotoxic” value was 4.88% (inactive).

On to `CC(=O)NC1CCSC1=O` (configuration not stated), for which the “viability change, negative = cytotoxic” value was 2.52% [at 42.5 µM] (inactive).

`O=Cc1ccc(Cl)cc1Cl`: the “viability change, negative = cytotoxic” value is 6.4% (inactive).

For the molecule `CC(C)(CCl)C(=O)Cl`, the “viability change, negative = cytotoxic” value is -13.8% (inactive).

Take `Nc1nc(=S)[nH][nH]1`: the “viability change, negative = cytotoxic” value is -2.5% (inactive).

On to `Cc1ccccc1CCl`, for which the “viability change, negative = cytotoxic” value was -7.55% (inactive).

In the case of `O=C=Nc1ccc(Cl)cc1`, the “viability change, negative = cytotoxic” value was 2.94% (inactive).

Turning to `O=C(O)COc1ccc(Cl)cc1`, the “viability change, negative = cytotoxic” value was 2.8% (inactive).

As for `BrCCCCBr`, the “viability change, negative = cytotoxic” value is 5.25% (inactive).

For the molecule `C/C(=C\c1ccccc1)[N+](=O)[O-]`, the Potency is 15.4 µM (active).

For `C=COC(C)=O`, the “viability change, negative = cytotoxic” value is 3.76% (inactive).

Another assay can be described thus: qHTS assay to identify small molecule antagonists of the sonic hedgehog signaling (Shh) pathway - cell viability counter screen (AID 1259367). Also: nearly all actives have a fitted effect of over 55% in size. Also: potency is read from the fitted curve at half-maximal effect. As to conditions: NIH/3T3 Gli1-Luc viability, CellTiter-Fluor, 24 h; series mostly up to 92.4 µM; viability change, negative = cytotoxic: at the top concentration. The essentials: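 CellTiter-Fluor signal in conditioned medium-stimulated 3T3 Gli1-Luc cells, 23 hr compound exposure, 37C.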
In the case of `Cl/C=C\C[N+]12CN3CN(CN(C3)C1)C2`, the “viability change, negative = cytotoxic” value is 1.62% (inactive).

`O=C(O)c1ccccc1C(=O)Nc1cccc2ccccc12`: the “viability change, negative = cytotoxic” value is -9.35% (inactive).

Regarding `O=S(=O)(Cl)c1ccccc1`, the “viability change, negative = cytotoxic” value was -3.32% (inactive).

Turning to `O=C(O)C1(c2ccc3c(c2)OC[C@H](Cc2ccc(-c4ccccc4)cc2)[C@H]3O)CCCC1`, the “viability change, negative = cytotoxic” value was 4.55% (inactive).

For `Clc1cccc2ccccc12`, the “viability change, negative = cytotoxic” value was -0.0289% (inactive).

Regarding `C=CC(C)=O`, the “viability change, negative = cytotoxic” value was 1.62% (inactive).

For the molecule `COC(=O)C(Br)CBr` (configuration not stated), the “viability change, negative = cytotoxic” value was 3.6% (inactive).

On to `CCCN(CCC)c1c([N+](=O)[O-])cc(S(C)(=O)=O)cc1[N+](=O)[O-]`, for which the “viability change, negative = cytotoxic” value is -17.8% (inactive).

Consider `NNC(=O)c1cccnc1`, for which the “viability change, negative = cytotoxic” value was 0.0394% (inactive).

Turning to `COc1c(C(C)(C)C)cc([N+](=O)[O-])c(C)c1[N+](=O)[O-]`, the “viability change, negative = cytotoxic” value is -4.81% (inactive).

For `[O-][Cl+]O`, the “viability change, negative = cytotoxic” value is 0.272% (inactive).

In the case of `Nc1nc(N)nc(N)n1`, the “viability change, negative = cytotoxic” value was 1.87% (inactive).

Turning to `O=Cc1ccc2c(c1)OCO2`, the “viability change, negative = cytotoxic” value is 4.41% (inactive).

For the molecule `CCCCOC(=O)c1ccccc1C(=O)OCc1ccccc1`, the Potency entry was “inactive and 48.6 µM (active)”.

Regarding `C=CC(=O)OCC(C)O` (configuration not stated), the “viability change, negative = cytotoxic” value was -9.19% (inactive).

As for `CCOC(=O)C(Cl)C(C)=O` (configuration not stated), the “viability change, negative = cytotoxic” value is 1.43% (inactive).

`CCCCN(N=O)C(=N)N[N+](=O)[O-]`: the “viability change, negative = cytotoxic” value is -21.8% (inactive).

For `Nc1nc(=S)[nH][nH]1`, the “viability change, negative = cytotoxic” value was 2.7% (inactive).

For the molecule `CC1C(=O)C[C@]2(C(C)C)C[C@H]12` (some centres not stated), the “viability change, negative = cytotoxic” value is -0.825% (inactive).

As for `Cc1ccccc1CCl`, the “viability change, negative = cytotoxic” value was -0.49% (inactive).

As for `CCCCN=C=O`, the “viability change, negative = cytotoxic” value was 12.1% (inactive).

Turning to `CCCCC(CC)COP(=O)(Oc1ccccc1)Oc1ccccc1` (configuration not stated), the “viability change, negative = cytotoxic” value is 2.06% (inactive).

On to `O=C(O)COc1ccc(Cl)cc1`, for which the “viability change, negative = cytotoxic” value was 4.82% (inactive).

In the case of `C=CC(=O)OC`, the “viability change, negative = cytotoxic” value is 1.59% (inactive).

On to `BrCCCCBr`, for which the “viability change, negative = cytotoxic” value was 4.88% (inactive).

As to `C=COC(C)=O`, the “viability change, negative = cytotoxic” value was 2.35% (inactive).

For the origin of these results see PubChem BioAssay (Tox21).
